In PubChem BioAssay (NCATS):
Records with an inconclusive call do not appear. The source made the active and inactive calls. Unless noted, the call rests on the fitted dose curve; in most records, active means well fitted curve in the direction sought with a large enough effect; inconclusive means small, poorly fitted or top-dose-only effect, or another doubt; inactive means no such curve, though single readings can be large; an effect the other way counts as inactive or inconclusive.

Legend:
[1] = target: ATP-dependent 6-phosphofructokinase (Trypanosoma brucei brucei) (UniProt O15648); experiment: qHTS Assay to Find Inhibitors of T. brucei phosphofructokinase: hit validation (AID 492961);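 further: luminescence reports ADP formed as PFK phosphorylates fructose-6-phosphate with ATP; on the % scale 0 is the no-effect control and ±100 the full control effect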
In short: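 Compounds titrated; %activity normalized to 0x and 1x enzyme controls, curve-fitted. Readout: ADP-Glo luminescence after 45 min room-temperature reaction of 1.25 nM PFK, 0.1 mM ATP, 0.5 mM F6P, pH 8.0.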

[2] = target: Luciferin 4-monooxygenase (Photinus pyralis) (UniProt P08659); experiment: Biochemical firefly luciferase enzyme assay for NPC (AID 624030);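 further: purified P. pyralis luciferase at 10 nM with luciferin and ATP substrate; 0% = DMSO and -100% = full luciferase inhibition by PTC124 control; nearly all actives have a fitted effect of over 70% in size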
In short: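 Purified P. pyralis luciferase at 10 nM in 50 mM Tris Acetate (final), luminescence read within 5 minutes of enzyme addition to compounds. Activity normalised to PTC124 versus DMSO; concentration-response curves classed by r2, magnitude and activity.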

[3] = S16 Schwann cell PMP22 intronic element beta-lactamase assay (AID 624044; calls by dose curve;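 further: 0% = DMSO and -100% = potassium clavulanate positive control; nearly all actives have a fitted effect of over 15% in size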); conditions: S16 rat Schwann cells, PMP22 element beta-lactamase FRET, 24 h; ratio activity, negative = inhibition: at 38.3 µM (top of the series)
In short: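 Rat S16 Schwann cells with beta-Lac driven by a PMP22 intronic element, compound-treated 24 h at 37 °C. LiveBLAzer FRET B/G read: 460 nm normalized to potassium clavulanate vs DMSO; 535 nm FRET as viability; concentration-effect curves classified.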

CP201 = experiment: qHTS profiling for inhibitors of Plasmodium falciparum proliferation (AID 504749); further: nearly all actives have a fitted effect of over 60% in size; further: potency means the concentration at half of the fitted maximal effect;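 on activity, negative = inhibition: 0% = DMSO vehicle and full inhibition = artemisinin control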; conditions: P. falciparum in erythrocytes, SYBR Green DNA, 72 h; series mostly up to 28.7 µM
In short: (§1)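 Readout was DNA-dye fluorescence from lysed cultures, ex 485/em 535 nm. Parasitized red cells had grown 72 h with compound; data scaled between 0.29 uM artemisinin and DMSO wells and corrected using vehicle-only plates.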

CP269 = experiment: as above; conditions: P. falciparum in erythrocytes, SYBR Green DNA, 72 h; series mostly up to 28.7 µM
In short: as §1

CP315 = experiment: as above; conditions: P. falciparum in erythrocytes, SYBR Green DNA, 72 h; series mostly up to 28.7 µM
In short: as §1

CP325 = experiment: as above; conditions: P. falciparum in erythrocytes, SYBR Green DNA, 72 h; series mostly up to 28.7 µM
In short: as §1

Dd2 = experiment: as above; conditions: P. falciparum in erythrocytes, SYBR Green DNA, 72 h; series mostly up to 28.7 µM
In short: as §1

FAB9 = experiment: as above; conditions: P. falciparum in erythrocytes, SYBR Green DNA, 72 h; series mostly up to 28.7 µM
In short: as §1

PC49 = experiment: as above; conditions: P. falciparum in erythrocytes, SYBR Green DNA, 72 h; series mostly up to 28.7 µM
In short: as §1

CP192 = experiment: as above; conditions: P. falciparum in erythrocytes, SYBR Green DNA, 72 h; series mostly up to 28.7 µM
In short: as §1

CP262 = experiment: as above; conditions: P. falciparum in erythrocytes, SYBR Green DNA, 72 h; series mostly up to 28.7 µM
In short: as §1

CP305 = experiment: as above; conditions: P. falciparum in erythrocytes, SYBR Green DNA, 72 h; series mostly up to 28.7 µM
In short: as §1

CP329 = experiment: as above; conditions: P. falciparum in erythrocytes, SYBR Green DNA, 72 h; series mostly up to 28.7 µM
In short: as §1

[4] = as above; conditions: P. falciparum in erythrocytes, SYBR Green DNA, 72 h; for activity, negative = inhibition: at 28.7 µM (top of the series)
In short: as §1

[5] = qHTS for Inhibitors of Plasmodium falciparum (DD2) proliferation (AID 504314); further: potency means the concentration at half of the fitted maximal effect;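 on activity, negative = inhibition: parasite DNA measured by SYBR Green fluorescence after red cell lysis; plate controls were DMSO vehicle for no effect and artemisinin wells for full effect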
In short: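 Quantitative HTS growth inhibition: SYBR Green I binding to parasite DNA after 72 h drug exposure of infected erythrocytes (0.3% parasitemia, 2.5% hematocrit). Signals normalized per plate to inhibitor and vehicle wells.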

[6] = qHTS for Inhibitors of Plasmodium falciparum (GB4) proliferation (AID 504315); further: nearly all actives have a fitted effect of over 50% in size; further: potency means the concentration at half of the fitted maximal effect
In short: (§2)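 Erythrocytes infected with P. falciparum line (0.3% parasitemia, 2.5% hematocrit final) incubated with compounds 72 h at 37 °C, 5% CO2; SYBR Green lysis buffer added, fluorescence read next day. Normalized to 0.29 uM artemisinin and DMSO.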

[7] = qHTS for Inhibitors of Plasmodium falciparum (7G8) proliferation (AID 504316);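 further: 0% = DMSO vehicle and -100% = 0.29 µM artemisinin full kill; nearly all actives have a fitted effect of over 65% in size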
In short: as §2

Chain of Luciferin 4-monooxygenase (Photinus pyralis) (P08659 whole entry, looked up): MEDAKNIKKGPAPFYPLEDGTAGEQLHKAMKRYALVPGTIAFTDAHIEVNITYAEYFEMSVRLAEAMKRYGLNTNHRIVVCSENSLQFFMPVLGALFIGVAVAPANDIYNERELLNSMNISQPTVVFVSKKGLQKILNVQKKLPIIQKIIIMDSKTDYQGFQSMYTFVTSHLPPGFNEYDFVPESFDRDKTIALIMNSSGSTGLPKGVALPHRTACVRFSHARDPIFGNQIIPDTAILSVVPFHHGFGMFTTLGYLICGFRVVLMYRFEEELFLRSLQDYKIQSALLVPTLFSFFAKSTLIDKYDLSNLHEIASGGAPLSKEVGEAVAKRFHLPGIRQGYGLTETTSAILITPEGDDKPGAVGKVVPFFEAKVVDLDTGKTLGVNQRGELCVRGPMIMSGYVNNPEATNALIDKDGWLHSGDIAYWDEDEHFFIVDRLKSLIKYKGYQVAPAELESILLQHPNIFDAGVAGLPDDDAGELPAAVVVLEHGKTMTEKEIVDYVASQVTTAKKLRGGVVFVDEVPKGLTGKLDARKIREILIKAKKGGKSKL
Chain of ATP-dependent 6-phosphofructokinase (Trypanosoma brucei brucei) (O15648 whole entry, looked up): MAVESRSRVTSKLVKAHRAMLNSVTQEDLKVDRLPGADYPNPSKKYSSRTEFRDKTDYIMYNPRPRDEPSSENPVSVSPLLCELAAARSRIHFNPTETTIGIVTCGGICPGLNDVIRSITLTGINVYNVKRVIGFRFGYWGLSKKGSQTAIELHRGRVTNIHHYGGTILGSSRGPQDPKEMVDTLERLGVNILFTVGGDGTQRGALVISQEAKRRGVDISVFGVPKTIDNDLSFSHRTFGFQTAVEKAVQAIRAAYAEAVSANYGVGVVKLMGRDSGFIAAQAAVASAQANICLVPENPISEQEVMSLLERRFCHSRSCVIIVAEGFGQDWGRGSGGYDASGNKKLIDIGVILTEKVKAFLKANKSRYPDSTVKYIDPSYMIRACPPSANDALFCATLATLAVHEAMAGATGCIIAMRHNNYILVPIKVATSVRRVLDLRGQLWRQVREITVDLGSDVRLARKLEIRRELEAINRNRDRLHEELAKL

O=C(NC(CO)C(O)c1ccc([N+](=O)[O-])cc1)C(Cl)Cl (stereo not drawn)
inactive: Potency [1] | Potency [2] | Potency [3] | Potency (CP201) | Potency (CP315) | Potency (FAB9) | Potency (PC49)
active: Potency (CP269) 3.01 µM | Potency (CP325) 6.01 µM | Potency (Dd2) 8.91 µM

C[C@@H]1CC2[C@@H]3C[C@H](F)C4=CC(=O)C(Cl)=C[C@]4(C)[C@@]3(F)[C@H](O)C[C@]2(C)[C@@]1(O)C(=O)CO (stereo partly drawn)
inactive: Potency [1] | Potency [2] | Potency (CP192) | Potency (CP201) | Potency (CP262) | Potency (CP269) | Potency (CP305) | Potency (CP315) | Potency (CP325) | Potency (CP329) | Potency (Dd2) | Potency (FAB9) | Potency (PC49)

CC[C@H]1OC(=O)[C@H](C)C(=O)[C@H](C)[C@@H](OC2O[C@H](C)C[C@H](N(C)C)[C@@H]2O)[C@@](C)(OC)C[C@@H](C)C(=O)[C@@H](C)C2N(CCCCn3cnc(-c4cccnc4)c3)C(=O)O[C@@]21C (stereo partly drawn)
inactive: Potency [1] | Potency [2] | Potency [3] | activity, negative = inhibition ([4]; parasite line A) -28.5% | Potency (CP192) | Potency (CP201) | Potency (CP262) | Potency (CP269) | Potency (CP305) | Potency (CP315) | Potency (CP325) | Potency (CP329) | Potency (FAB9) | Potency (PC49)

CC#CCN1c2ccccc2[C@]23C[C@@H](C(=O)OC)N(S(=O)(=O)c4ccc5c(c4)OCCN5C)C2=NC(C(=O)OC)=C(C(=O)OC)[C@H]13
inactive: Potency [5]

Cc1ccc(S(=O)(=O)N2CCc3nc(COc4ccccc4)c4c(c3C2)CO[C@@H](C)C4)cc1
inactive: Potency [5]

C[C@@H]1CC[C@H]2C(=O)N(Cc3ccc(Cl)cc3)C[C@H](O)CN2[C@@H]1c1ccc(Br)cc1
active: Potency [5] 1.69 µM

COC(=O)C1=C(C(=O)OC)[C@@H]2Nc3ccccc3[C@@]23C[C@@H](C(=O)OC)N(S(=O)(=O)c2ccc(Br)cc2)C3=N1
inactive: Potency [5]
active: Potency [6] 1.9 µM

C=C1CC[C@H](O)C/C1=C/C=C1\CCC[C@]2(C)[C@@H]([C@H](C)CCCC(C)(C)O)CC[C@@H]12
inactive: Potency [1] | Potency [2] | Potency (CP192) | Potency (CP201) | Potency (CP262) | Potency (CP269) | Potency (CP305) | Potency (CP315) | Potency (CP325) | Potency (CP329) | Potency (FAB9)
active: Potency ([4]; parasite line B) 11.2 µM | Potency (Dd2) 12.6 µM

COc1ccc(CC(C)NCC(O)c2ccc(O)c(NC=O)c2)cc1 (stereo not drawn)
inactive: Potency [1] | Potency [2] | Potency [3]

COC/C=C/C1=CC2=CC(=O)C(C)(OC(=O)c3cnc4ccccc4n3)C(=O)C2=CN1c1cccc(C#N)c1 (stereo not drawn)
inactive: Potency [5] | Potency [6] | Potency [7]

CC#CCN1c2ccccc2[C@]23C[C@@H](C(=O)OC)N(S(=O)(=O)c4ccc(C(F)(F)F)cc4)C2=NC(C(=O)OC)=C(C(=O)OC)[C@H]13
active: Potency [6] 1.9 µM
inactive: Potency [5]

COC(=O)C1=C(C(=O)OC)[C@@H]2N(C)c3ccccc3[C@@]23C[C@@H](C(=O)OC)N(S(=O)(=O)c2ccc(C(F)(F)F)cc2)C3=N1
active: Potency [6] 2.13 µM
inactive: Potency [5]

Oc1cc2cc(CCN3CCN(c4nsc5ccccc45)CC3)c(Cl)cc2[nH]1
inactive: Potency [1] | Potency [2] | Potency [3] | activity, negative = inhibition ([4]; parasite line B) -29.2% | Potency (CP192) | Potency (CP201) | Potency (CP262) | Potency (CP269) | Potency (CP305) | Potency (CP315) | Potency (CP325) | Potency (CP329) | Potency (Dd2) | Potency (FAB9) | Potency (PC49)

CCC1OC(=O)C[C@@H](O)[C@H](C)[C@@H](OC2OC(C)CC(N(C)C)C2O)[C@@H](CC=O)C[C@@H](C)C(=O)/C=C/[C@]2(C)OC2C1C (stereo partly drawn)
inactive: Potency [1] | Potency [3] | Potency (FAB9)
active: Potency (Dd2) 1 µM

Cc1cncc(C(=O)O)[n+]1[O-]
inactive: Potency [1] | Potency [2] | Potency (CP192) | Potency (CP201) | Potency (CP262) | Potency (CP269) | Potency (CP305) | Potency (CP315) | Potency (CP325) | Potency (CP329) | Potency (Dd2) | Potency (FAB9) | Potency (PC49)

C=C1CC[C@H](O)C/C1=C/C=C1\CCC[C@]2(C)[C@@H]([C@H](C)CC[C@@H](O)C(C)(C)O)CC[C@@H]12
inactive: Potency [1] | Potency [3] | Potency (CP192) | Potency (CP201) | Potency (CP262) | Potency (CP269) | Potency (CP305) | Potency (CP315) | Potency (CP325) | Potency (CP329) | Potency (FAB9) | Potency (PC49)

COc1ccc(-c2nc3c(c4c2C[C@H](c2ccccc2)OC4)CN(C(=O)C2CCCCC2)CC3)c(C)c1
inactive: Potency [5]

COC(=O)C1=C(C(=O)OC)[C@@H]2Nc3ccccc3[C@@]23C[C@@H](C(=O)OC)N(S(=O)(=O)c2ccc([N+](=O)[O-])cc2)C3=N1
inactive: Potency [5]

Nc1ccccc1C(=O)C=Cc1ccccc1
inactive: Potency [5] | Potency [6]

C=CCN1c2ccccc2[C@]23C[C@@H](C(=O)OC)N(S(=O)(=O)c4ccc(C(F)(F)F)cc4)C2=NC(C(=O)OC)=C(C(=O)OC)[C@H]13
inactive: Potency [5]

CCCCc1nc2c(c3c1C[C@H](C)OC3)CN(C(=O)N[C@H](C(=O)OC)C(C)C)CC2
inactive: Potency [5] | Potency [6]

C=C1CCC(O)C/C1=C/C=C1\CCC[C@]2(C)[C@@H]([C@H](C)/C=C/[C@H](C)C(C)C)CC[C@@H]12 (stereo partly drawn)
inactive: Potency [1] | Potency [2] | Potency [3] | Potency (CP192) | Potency (CP201) | Potency (CP262) | Potency (CP269) | Potency (CP305) | Potency (CP315) | Potency (CP325) | Potency (CP329) | Potency (FAB9)

CC1=C(/C=C/C(C)=C\C=C\C(C)=C\C=C\C=C(C)\C=C\C=C(C)\C=C\C2=C(C)C[C@@H](O)CC2(C)C)C(C)(C)C[C@H](O)C1
active: Potency (Dd2) 11.2 µM | Potency (PC49) 7.08 µM
inactive: Potency [1] | Potency [2] | Potency [3] | Potency (CP192) | Potency (CP201) | Potency (CP262) | Potency (CP269) | Potency (CP305) | Potency (CP315) | Potency (CP325) | Potency (CP329) | Potency (FAB9)

C[C@H]1Cc2c(COc3ccccc3)nc3c(c2CO1)CN(C(=O)c1ccco1)CC3
inactive: Potency [5]

COC(=O)C1=C(C(=O)OC)[C@@H]2N(C)c3ccccc3[C@@]23C[C@@H](C(=O)OC)N(S(=O)(=O)c2ccc([N+](=O)[O-])cc2)C3=N1
inactive: Potency [5]
active: Potency [6] 1.69 µM

CCN(CC)CCOCCOC(=O)C(CC)(CC)c1ccccc1 (tested in a mixture with another compound)
active: Potency (CP305) 8.49 µM | Potency (Dd2) 0.891 µM
inactive: Potency [1] | Potency [2] | Potency (CP192) | Potency (CP262) | Potency (CP315) | Potency (FAB9)
